From PubChem BioAssay AID504834 (National Center for Advancing Translational Sciences (NCATS), 2011)
Hit rate of the full screen: of about 320,000 compounds, about 22,000 (6.9%) were called active. Not shown: some 27% with an inconclusive outcome. Calls come from the whole dose curve; as a rule, active = well fitted inhibition curve with a large enough effect; inconclusive = small, poorly fitted or top-dose-only effect, or another doubt; inactive = no such curve, though single readings can be large or run the other way. Shown is part of a subset that was picked to be rich in actives. Where a SMILES comes first, the peptide text is derived from it. [ ]: non-standard residue; d: D form. The star is where a group is joined. ξ: configuration not given here. Cbz = O=C(OCc1ccccc1)*; ξL = CC(C)CC(N)C(=O)O; ξP = O=C(O)C1CCCN1

assay: Primary qHTS for delayed death inhibitors of the malarial parasite plastid, 96 hour incubation; conditions: P. falciparum luciferase reporter growth; series mostly up to 28.7 µM; activity change, negative = inhibition: at the top concentration
Summary of the method: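 Two-generation exposure (96 h) targets delayed-death phenotype. Reporter parasites carrying integrated firefly luciferase, in red cells at 2% hematocrit and 0.05% parasitemia final, kept at 37 C, 5% CO2; luminescence loss indicates inhibition.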
% is set by controls: 0 for no effect and ±100 for the full control effect; potency is the fitted concentration of half-maximal effect.

Row | SMILES | activity change, negative = inhibition | Potency
1 | CCOC(=O)C1CCN(C(=O)CSc2cc(=O)n(C)c3ccccc23)CC1 |  | 2.33 µM (active)
2 | CC1CCN(c2c(NCc3ccc(C(=O)NCc4ccccc4)cc3)c(=O)c2=O)CC1 | 1.19% (inactive) | 
3 | O=C(CSc1nnnn1-c1ccccc1)NCc1ccco1 | -3.7% (inactive) | 
4 | O=C(NCCc1ccc(C(F)(F)F)cc1)c1ccc2c(c1)OCO2 | 17.6% (inactive) | 
5 | O=C(NCCNc1ccc([N+](=O)[O-])cc1Cl)c1ccccc1F | -45.8% (inactive) | 
6 | COc1ccc(CC(=O)Nc2c(C(N)=O)oc3ccccc23)cc1 | 25.4% (inactive) | 
7 | COc1ccc(CSc2nnnn2-c2ccc(C(=O)O)cc2)cc1 | 1.63% (inactive) | 
8 | CCOC(=O)C1CCCN(S(=O)(=O)c2ccc3c(c2)C(C)(C)C(=O)N3C)C1 (stereo unspecified) | 38.7% (inactive) | 
9 | CC(C)c1ccc2c(c1)c(SC(C)(C)C)c(CC(C)(C)C(=O)O)n2Cc1ccc(Cl)cc1 |  | 7.38 µM (active)
10 | COc1ccc(Cc2nc(-c3ccccn3)no2)cc1OC | 14.9% (inactive) | 
11 | S=C(NCc1ccc(Cl)cc1)NC1CCCCC1 | 6.71% (inactive) | 
12 | Cc1cc(C)c(S(=O)(=O)N2CCCC2CNC(=O)c2ccc3c(c2)OCO3)c(C)c1 (stereo unspecified) |  | 11.7 µM (active)
13 | S=C(Nc1ccc(Br)cc1)NC1CCN(Cc2ccccc2)CC1 | -20.3% (inactive) | 
14 | CCc1nc(Nc2ccc(NC(C)=O)cc2)c2oc3ccccc3c2n1 | -16.9% (inactive) | 
15 | COc1ccc(C(=O)Nc2c(N)nc(SCC(=O)Nc3ccc(C(C)=O)cc3)[nH]c2=O)cc1 | -14.7% (inactive) | 
16 | CN(C)CCCN(C(=O)COc1ccccc1)c1nc2c(Cl)cccc2s1 | 50.2% (inactive) | 
17 | Cn1c(N2CCOCC2)c(C=O)c2ccccc21 | 4.33% (inactive) | 
18 | NC(=O)c1cc(-c2cccnc2)nc2ccc(Br)cc12 | 30.9% (inactive) | 
19 | CCOc1ccc(C(CC(=O)O)NC(=O)COc2ccccc2)cc1 (stereo unspecified) |  | 10.4 µM (active)
20 | O=C1CC(NNc2ccccc2)C(=O)N1c1cccc(Cl)c1 (stereo unspecified) | 0% (inactive) | 
21 | CCOc1ccc(N2CC(C(=O)NCc3ccccn3)CC2=O)cc1 (stereo unspecified) | 0.718% (inactive) | 
22 | COc1ccc(-n2c(C)cc(C(=O)COC(=O)c3cc(OC)c(OC)cc3NC(=O)c3cccs3)c2C)cc1 |  | 2.62 µM (active)
23 | COc1ccc(C)cc1NC(=O)NCc1ccccn1 | 14.6% [at 5.75 µM] (inactive) | 
24 | O=C1CSc2ccc(S(=O)(=O)NCc3ccccc3)cc2N1 | -13.5% (inactive) | 
25 | Cc1cc(C(=O)NCCc2ccc(Cl)cc2)n(-c2ccccc2)n1 | 2.42% (inactive) | 
26 | Cc1ccc(C(=O)CN2C(=O)NC3(CCc4ccccc43)C2=O)c(C)c1 (stereo unspecified) | 3.08% (inactive) | 

Row | SMILES | activity change, negative = inhibition | Potency
27 | O=C(NCc1ccccc1)C1CCN(C(=O)Cc2ccccc2)CC1 | -21.4% (inactive) | 
28 | Cn1nc(C(=O)OCC(=O)N(Cc2ccccc2)C(C)(C)C)c2ccccc2c1=O | 14.4% (inactive) | 
29 | C/C=C/C(=O)OCc1csc(CC(=O)Nc2ccccc2C)n1 | -7.19% (inactive) | 
30 | CC(=O)O[C@H]1CC[C@@]2(C)[C@@H](CC[C@@H]3[C@@H]2CC[C@]2(C)[C@@H](C(C)(C)O)C[C@@H]32)C1 | -8.75% (inactive) | 
31 | COc1ccc(NS(=O)(=O)c2cccc3nsnc23)cc1Cl | -14.6% (inactive) | 
32 | OCC[C@H]1C[C@H](O)[C@@H](O)[C@]2(Cc3ccccc3CO2)O1 | 85.6% (inactive) | 
33 | COc1ccc(CCNC(=O)CSc2nc(-c3ccc(OC)c(OC)c3)ccc2C#N)cc1 |  | 10.4 µM (active)
34 | COc1ccc(OC)c(CCNC(=O)c2nn(C)c3c2CS(=O)(=O)c2ccccc2-3)c1 | 32.5% (inactive) | 
35 | Cn1ncc(Br)c1C(=O)NC1CCCC1 | 13.9% (inactive) | 
36 | Cc1cc2c(cc1S(=O)(=O)CCC(=O)NCc1ccccc1)OCC(=O)N2 | 3.56% (inactive) | 
37 | Cc1ccc(-n2ccc(=O)c(C(=O)O)n2)cc1 | -10.7% (inactive) | 
38 | Cc1n[nH]c(=O)c2c(NC(=O)CSc3ccccc3F)oc(C)c12 | 49.4% (inactive) | 
39 | Cc1c(C(=O)N2CCOCC2)[nH]c2ccc(OCc3ccccc3)cc12 | 17.7% (inactive) | 
40 | CNC(=O)COC(=O)c1cc(-c2ccc(OC)cc2)nc2ccccc12 | 65.2% (inactive) | 
41 | CC(C)(C)NC(=O)C(c1ccc(Cl)cc1)N(CCO)C(=O)c1snc(C(N)=O)c1N (stereo unspecified) | 202% (inactive) | 
42 | c1ccc(C2CNCc3c2ccc2ccccc32)cc1 (stereo unspecified) |  | 9.28 µM (active)
43 | CCC(C(=O)NCCC(C)C)N(Cc1ccccc1Cl)C(=O)c1snc(C(N)=O)c1N (stereo unspecified) | -16.7% (inactive) | 
44 | N#Cc1nc(Cc2ccccc2)oc1NCCc1ccccc1 | 0.675% (inactive) | 
45 | COC(=O)C1(C)NC(c2ccccc2OC)C2C(=O)N(c3ccccc3)C(=O)C21 (stereo unspecified) | 25.5% (inactive) | 
46 | CN1C(=O)c2ccc(C(=O)Nc3ccc(Br)cn3)cc2C1=O | -14% (inactive) | 
47 | CN1CCN(CCNC(=O)Nc2ccccc2[N+](=O)[O-])CC1 |  | 8.28 µM (active)
48 | CC1(C)CC(=O)C2=C(C1)Nc1cc(C(=O)c3ccccc3)ccc1NC2c1ccccn1 (stereo unspecified) | 24.6% (inactive) | 
49 | O=S(=O)(c1ccc(Br)c2ccccc12)N1CCOCC1 | -21.3% (inactive) | 
50 | Cc1ccccc1OCCC(=O)OCC(=O)NCCc1ccc(S(N)(=O)=O)cc1 | -16.7% (inactive) | 
51 | CCOC(=O)c1c(S(=O)(=O)Nc2cccc(Cl)c2)c(C)n(C)c1C |  | 10.4 µM (active)
52 | CCc1ccc(N2CC(C(=O)Nc3ccc(S(=O)(=O)Nc4nccs4)cc3)CC2=O)cc1 (stereo unspecified) | 19.7% (inactive) | 

Row | SMILES | activity change, negative = inhibition | Potency
53 | O=S(=O)(NCCCN1CCOCC1)c1ccc(F)c(Cl)c1 | -15.7% (inactive) | 
54 | COc1ccc(CCNc2ncnc3c2nnn3Cc2ccccc2)cc1 |  | 2.94 µM (active)
55 | CCOC(=O)c1oc2ccccc2c1NC(=O)c1cccs1 | 13.6% (inactive) | 
56 | CC(Cc1ccccc1)C(=O)N(C)Cc1ccccc1 (stereo unspecified) | 1.33% (inactive) | 
57 | COc1cc(NC(=O)c2ccc(-c3csc(C)n3)cc2)c(OC)cc1Cl |  | 4.15 µM (active)
58 | Nc1nnnn1/N=C/c1cccc(Br)c1 | -28.6% (inactive) | 
59 | CCOc1ccc(S(=O)(=O)N2CCC(C(=O)NCc3ccccn3)CC2)cc1Cl | -3.21% (inactive) | 
60 | O=C(Cn1cnc2ccccc2c1=O)Nc1cccc(S(=O)(=O)N2CCCCC2)c1 | -2.35% (inactive) | 
61 | Cc1ccc(OCCNC(=O)CN2C(=O)NC3(CCCC3)C2=O)cc1 | 5.65% (inactive) | 
62 | O=C(NC1CCCC1)C1CC(=O)N(c2ccc(F)cc2)C1 (stereo unspecified) | -9.08% (inactive) | 
63 | COc1cccc(/C=N\NC(=O)C2=NNC(=O)C2C)c1O (stereo unspecified) |  | 4.15 µM (active)
64 | Cc1cccc(-n2c(SCC(=O)Nc3cccc(S(=O)(=O)NC4=NCCCCC4)c3)nc3ccccc3c2=O)c1C |  | 5.22 µM (active)
65 | CCOC(=O)C1CCN(C(=O)COC(=O)C2CCN(S(=O)(=O)c3ccc4c(c3)OCCO4)CC2)CC1 | -15% (inactive) | 
66 | COc1cc(N2C(=O)CSC2=S)cc(OC)c1OC | 8.02% (inactive) | 
67 | Cc1cc2c(cc1S(=O)(=O)NCc1ccc(Cl)cc1)OCC(=O)N2 |  | inactive
68 | COc1cc(F)c(C2=CC(=O)CC(C)(C)C2)cc1F | 19.7% (inactive) | 
69 | CC1CCC(CN2CCN=C2N(C)C)CC1 (stereo unspecified) | 3.19% (inactive) | 
70 | CCc1ccc(C(=O)OCC(=O)Nc2cccc(S(=O)(=O)NC3=NCCCCC3)c2)cc1 |  | 10.4 µM (active)
71 | CCCOc1ccc(C2NC(=O)NC(c3ccccc3)=C2C(C)=O)cc1OCC (stereo unspecified) |  | 4.65 µM (active)
72 | Cc1cccc(NC(=O)Nc2cccc(Oc3c(F)c(F)c(F)c(F)c3F)c2)c1 |  | 2.08 µM (active)
73 | COC(=O)c1sccc1NC(=S)Nc1ccc(C)cc1 | 2.1% (inactive) | 
74 | CCc1[nH]nc(C(=O)N2CCCC(CO)(Cc3ccc(F)cc3F)C2)c1C (stereo unspecified) | 0% (inactive) | 
75 | Cc1ccc(NS(=O)(=O)c2ccc3c(c2)n(C)c(=O)c(=O)n3C)c(C)c1 | 23% (inactive) | 
76 | O=C(N/N=C/c1ccccn1)c1cccc(NC(=O)c2ccc(Cl)cc2)c1 | 34.1% (inactive) | 
77 | COC(=O)c1sccc1NC(=O)c1ccc(Cl)cc1 | 25% (inactive) | 
78 | Brc1ccccc1/C=N/Nc1nc2ccccc2o1 | 136% (inactive) | 

Row | SMILES | activity change, negative = inhibition | Potency
79 | CCOC(=O)c1[nH]c2ccc(OC)cc2c1NC(=O)CCN1CCN(Cc2ccccc2)CC1 | 74.3% (inactive) | 
80 | Cc1cccn2c(=O)c(/C=C(\C#N)C(N)=O)c(N3CCCCCC3)nc12 | -27% (inactive) | 
81 | O=C(CCc1nnc(Cc2ccc3c(c2)OCO3)o1)NCCc1ccccc1Cl | 10.2% (inactive) | 
82 | COc1ccccc1CNC(=O)C1CCN(S(=O)(=O)c2ccc3c(c2)CC(C)N3C(=O)C2CC2)CC1 (stereo unspecified) | 3.97% (inactive) | 
83 | Cc1ccc(C)c(-n2c(SCC(=O)O)nc3sc4c(c3c2=O)CCCC4)c1 | -7.37% (inactive) | 
84 | Cc1ccc(C(=O)N2CCN(C3CCCCC3)CC2)s1 | 138% (inactive) | 
85 | O=C(O)CC/C(=C\c1cc2c(cc1Br)OCO2)c1nc2ccccc2s1 | 34.1% (inactive) | 
86 | CC(C)=CC(=O)Nc1nnc(-c2ccc(F)cc2)s1 | 31.8% (inactive) | 
87 | COCCCNC(=O)C1CC(=O)N(c2ccc(C)cc2)C1 (stereo unspecified) |  | 11.7 µM (active)
88 | CC(C)(C)c1ccc(Cn2nnc3c(=O)[nH]c(C4CCCN(C(=O)c5ccco5)C4)nc32)cc1 (stereo unspecified) | 34.8% (inactive) | 
89 | CC(=O)c1c(C)[nH]c(C(=O)N2CCN(S(=O)(=O)c3ccc(F)c(F)c3)CC2)c1C | 2.87% (inactive) | 
90 | CN(C)C(=O)Oc1ccc(NC(=O)N2CCOCC2)cc1 |  | 3.29 µM (active)
91 | COc1ccccc1C(=O)NC(=O)COC(=O)C1CC1 | 24.6% (inactive) | 
92 | COc1ccccc1-n1c(SCC(=O)O)nc2sc3c(c2c1=O)CCC3 | -1.23% (inactive) | 
93 | COc1cccc(OC)c1C(=O)Nc1c(C(=O)N2CCN(c3ccccn3)CC2)oc2ccccc12 | -0.184% (inactive) | 
94 | O=C(CN1CCC(NC(=O)C2CC2)CC1)Nc1ccccc1[N+](=O)[O-] |  | 0.738 µM (active)
95 | O=C(Nc1ccc(Br)cc1)C1CCC(=O)N1Cc1ccccc1Cl (stereo unspecified) |  | 10.4 µM (active)
96 | CC(Cc1cccs1)NCc1ccc(Cl)cc1 (stereo unspecified) | 54.2% (inactive) | 
97 | Cc1c2cnn(CC(=O)NCCCN3CC(C)CC(C)C3)c(=O)c2c(C)n1Cc1ccc(Cl)cc1 (stereo unspecified) | 3.52% (inactive) | 
98 | CC(NCc1cccs1)C(=O)Nc1cc(Cl)cc(Cl)c1 (stereo unspecified) | -2.74% (inactive) | 
99 | CC(C)CC(NC(=O)C1CCCN1C(=O)[C@@H](C)NC(=O)OCc1ccccc1)C(=O)NCC(N)=O (stereo partly specified) (Cbz-[dA][ξP][ξL]G-NH2) | 19.9% (inactive) | 
100 | Cc1ccc(C(=O)Oc2ccc(C(=S)N3CCOCC3)cc2)cc1 | -3.89% (inactive) | 
101 | COc1ccc(N(C)S(=O)(=O)c2ccc3c(c2)CC(C)N3C(=O)C2CC2)c(OC)c1 (stereo unspecified) | 11.3% (inactive) | 
